In the supplement of paper PMC10849652:
Of roughly 7,900 targets only a part is listed; those with a hit were picked by preference. About 0.6% of all pairs of compound and target were hits.

Experiments:
Assay in all cases: log2 fold change, soluble protein after heating vs DMSO (PISA); higher = thermal stabilisation; K562 cells, 10 uM, 30 min; active = over 0.2 and 3.5 SD of the protein, either way, in both replicates (recomputed)
[1] = compound: NC(=O)Nc1cc(-c2cccc(F)c2)sc1C(=O)N[C@H]1CCCNC1
In short: (§1)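 K562 cells at 2×10^6 cells/mL were treated with 10 μM compound for 30 min. Aliquots were heated for 3 min across 48°C-58°C, pooled, and extracted in PBS with 0.5% NP-40 at 4°C; soluble protein was the supernatant after 21,000xg for 90 min. Soluble protein was quantified by TMTpro 16plex LC-MS/MS with channel sums equalised, and reported as log2 fold change in thermal stability against DMSO controls, with values from duplicates.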

[2] = compound: NC(=O)c1cnc(N[C@@H]2CCCC[C@@H]2N)nc1Nc1cccc(-n2nccn2)c1
In short: as §1

[3] = compound: NC1(c2ccc(-c3nc4ccn5c(=O)[nH]nc5c4cc3-c3ccccc3)cc2)CCC1
In short: as §1

[4] = compound: NCC(=O)Nc1ccc(-n2nc(C(F)(F)F)cc2-c2ccc3c(ccc4ccccc43)c2)cc1
In short: as §1

entinostat = compound: Nc1ccccc1NC(=O)c1ccc(CNC(=O)OCc2cccnc2)cc1 [entinostat]
In short: as §1

vorinostat = compound: O=C(CCCCCCC(=O)Nc1ccccc1)NO [vorinostat]
In short: as §1

citarinostat = compound: O=C(CCCCCCNC(=O)c1cnc(N(c2ccccc2)c2ccccc2Cl)nc1)NO [citarinostat]
In short: as §1

silmitasertib = compound: O=C(O)c1ccc2c(c1)nc(Nc1cccc(Cl)c1)c1ccncc12 [silmitasertib]
In short: as §1

[5] = compound: O=C1NC(=O)C(c2cnc3ccccn23)=C1c1cn2c3c(cc(F)cc13)CN(C(=O)N1CCCCC1)CC2
In short: as §1

[6] = compound: c1cc(OCCN2CCCCC2)cc(-c2n[nH]c3ccc(-c4nnc[nH]4)cc23)c1
In short: as §1

Measured: log2 fold change

MDN1 (UniProt Q9NU22)
inactive: [1] -0.002 | [2] -0.087 | [3] -0.138 | [4] -0.058 | entinostat 0.112 | vorinostat 0.098 | citarinostat 0.075 | silmitasertib -0.037 | [5] -0.032 | [6] 0.082

KTN1 (UniProt Q86UP2)
inactive: [1] 0.036 | [2] 0.06 | [3] 0.035 | [4] -0.038 | entinostat 0.05 | vorinostat 0.027 | citarinostat 0.033 | silmitasertib 0.06 | [5] 0.148 | [6] -0.189

LAMP2 (UniProt P13473)
inactive: [1] -0.013 | [2] 0.043 | [3] -0.122 | [4] 0.055 | entinostat -0.045 | vorinostat 0.083 | citarinostat 0.158 | silmitasertib 0.005 | [5] 0.065 | [6] -0.11

MAPK12 (UniProt P53778)
active: [5] 0.348
inactive: [1] -0.076 | [2] -0.095 | [3] -0.09 | [4] 0.014 | entinostat 0.012 | vorinostat 0.08 | citarinostat 0.046 | silmitasertib -0.006 | [6] 0.018

KSR1 (UniProt Q8IVT5)
inactive: [1] -0.333 | [2] -0.049 | [3] 0.236 | [4] -0.111 | entinostat 0.044 | vorinostat 0.013 | citarinostat 0.045 | silmitasertib -0.279 | [5] -0.118 | [6] -0.193

KNTC1 (UniProt P50748)
inactive: [1] -0.037 | [2] -0.1 | [3] -0.193 | [4] -0.046 | entinostat 0.049 | vorinostat 0.029 | citarinostat 0.037 | silmitasertib 0.077 | [5] 0.013 | [6] -0.004

LPCAT3 (UniProt Q6P1A2)
inactive: [1] -0.074 | [2] -0.105 | [3] -0.185 | [4] -0.229 | entinostat 0.044 | vorinostat 0.024 | citarinostat 0.087 | silmitasertib 0.05 | [5] -0.091 | [6] 0.072

MAP4 (UniProt E7EVA0)
inactive: [1] 0.162 | [2] 0.165 | [3] 0.144 | [4] 0.105 | entinostat -0.096 | vorinostat -0.018 | citarinostat -0.164 | silmitasertib 0.003 | [5] 0.106 | [6] -0.075

KDM5D isoform 3 (UniProt Q9BY66)
UniProt Q9BY66, sequence (Q9BY66 whole entry, looked up): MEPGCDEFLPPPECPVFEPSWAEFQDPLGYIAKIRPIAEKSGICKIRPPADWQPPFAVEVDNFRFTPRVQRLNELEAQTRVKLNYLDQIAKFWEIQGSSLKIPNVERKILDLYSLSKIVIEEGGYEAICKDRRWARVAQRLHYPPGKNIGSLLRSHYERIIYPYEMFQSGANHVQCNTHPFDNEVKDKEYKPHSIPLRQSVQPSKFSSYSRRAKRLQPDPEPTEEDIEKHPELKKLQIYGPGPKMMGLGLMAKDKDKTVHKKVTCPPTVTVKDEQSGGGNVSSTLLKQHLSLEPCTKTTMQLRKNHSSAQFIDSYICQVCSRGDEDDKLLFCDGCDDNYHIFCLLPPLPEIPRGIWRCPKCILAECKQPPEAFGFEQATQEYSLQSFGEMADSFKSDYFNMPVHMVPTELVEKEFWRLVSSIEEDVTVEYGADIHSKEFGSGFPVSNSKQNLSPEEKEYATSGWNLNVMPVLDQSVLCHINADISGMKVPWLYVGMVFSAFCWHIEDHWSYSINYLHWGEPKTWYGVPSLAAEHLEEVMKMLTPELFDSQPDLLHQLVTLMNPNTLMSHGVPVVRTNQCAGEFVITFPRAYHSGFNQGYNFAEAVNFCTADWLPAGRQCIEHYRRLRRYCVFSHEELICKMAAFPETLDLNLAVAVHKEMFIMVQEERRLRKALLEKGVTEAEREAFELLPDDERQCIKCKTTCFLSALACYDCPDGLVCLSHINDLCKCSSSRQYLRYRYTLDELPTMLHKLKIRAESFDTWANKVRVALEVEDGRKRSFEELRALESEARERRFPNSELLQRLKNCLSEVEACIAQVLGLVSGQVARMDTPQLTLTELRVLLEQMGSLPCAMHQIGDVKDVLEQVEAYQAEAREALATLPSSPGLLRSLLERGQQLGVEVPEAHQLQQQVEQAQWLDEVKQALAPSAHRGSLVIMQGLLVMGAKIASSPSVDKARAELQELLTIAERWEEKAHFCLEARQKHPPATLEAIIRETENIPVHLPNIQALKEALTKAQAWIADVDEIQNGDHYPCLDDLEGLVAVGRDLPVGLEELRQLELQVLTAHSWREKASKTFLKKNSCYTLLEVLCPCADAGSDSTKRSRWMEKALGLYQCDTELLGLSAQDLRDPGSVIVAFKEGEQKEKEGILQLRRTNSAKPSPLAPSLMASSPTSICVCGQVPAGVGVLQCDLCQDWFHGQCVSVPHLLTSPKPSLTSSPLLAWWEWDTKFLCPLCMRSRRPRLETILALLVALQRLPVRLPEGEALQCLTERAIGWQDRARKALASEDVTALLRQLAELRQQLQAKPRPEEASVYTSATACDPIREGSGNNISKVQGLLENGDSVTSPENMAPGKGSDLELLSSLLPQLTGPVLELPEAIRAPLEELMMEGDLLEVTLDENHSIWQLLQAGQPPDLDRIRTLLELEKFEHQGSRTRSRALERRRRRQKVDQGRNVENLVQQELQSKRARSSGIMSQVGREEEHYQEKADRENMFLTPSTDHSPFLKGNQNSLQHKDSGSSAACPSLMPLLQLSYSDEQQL
inactive: [1] -0.038 | [2] -0.012 | [3] -0.134 | [4] -0.025 | entinostat 0.135 | vorinostat 0.006 | citarinostat 0.198 | silmitasertib 0.176 | [5] 0 | [6] -0.096

LTN1 isoform 3 (UniProt O94822)
UniProt O94822, sequence (O94822 whole entry, looked up): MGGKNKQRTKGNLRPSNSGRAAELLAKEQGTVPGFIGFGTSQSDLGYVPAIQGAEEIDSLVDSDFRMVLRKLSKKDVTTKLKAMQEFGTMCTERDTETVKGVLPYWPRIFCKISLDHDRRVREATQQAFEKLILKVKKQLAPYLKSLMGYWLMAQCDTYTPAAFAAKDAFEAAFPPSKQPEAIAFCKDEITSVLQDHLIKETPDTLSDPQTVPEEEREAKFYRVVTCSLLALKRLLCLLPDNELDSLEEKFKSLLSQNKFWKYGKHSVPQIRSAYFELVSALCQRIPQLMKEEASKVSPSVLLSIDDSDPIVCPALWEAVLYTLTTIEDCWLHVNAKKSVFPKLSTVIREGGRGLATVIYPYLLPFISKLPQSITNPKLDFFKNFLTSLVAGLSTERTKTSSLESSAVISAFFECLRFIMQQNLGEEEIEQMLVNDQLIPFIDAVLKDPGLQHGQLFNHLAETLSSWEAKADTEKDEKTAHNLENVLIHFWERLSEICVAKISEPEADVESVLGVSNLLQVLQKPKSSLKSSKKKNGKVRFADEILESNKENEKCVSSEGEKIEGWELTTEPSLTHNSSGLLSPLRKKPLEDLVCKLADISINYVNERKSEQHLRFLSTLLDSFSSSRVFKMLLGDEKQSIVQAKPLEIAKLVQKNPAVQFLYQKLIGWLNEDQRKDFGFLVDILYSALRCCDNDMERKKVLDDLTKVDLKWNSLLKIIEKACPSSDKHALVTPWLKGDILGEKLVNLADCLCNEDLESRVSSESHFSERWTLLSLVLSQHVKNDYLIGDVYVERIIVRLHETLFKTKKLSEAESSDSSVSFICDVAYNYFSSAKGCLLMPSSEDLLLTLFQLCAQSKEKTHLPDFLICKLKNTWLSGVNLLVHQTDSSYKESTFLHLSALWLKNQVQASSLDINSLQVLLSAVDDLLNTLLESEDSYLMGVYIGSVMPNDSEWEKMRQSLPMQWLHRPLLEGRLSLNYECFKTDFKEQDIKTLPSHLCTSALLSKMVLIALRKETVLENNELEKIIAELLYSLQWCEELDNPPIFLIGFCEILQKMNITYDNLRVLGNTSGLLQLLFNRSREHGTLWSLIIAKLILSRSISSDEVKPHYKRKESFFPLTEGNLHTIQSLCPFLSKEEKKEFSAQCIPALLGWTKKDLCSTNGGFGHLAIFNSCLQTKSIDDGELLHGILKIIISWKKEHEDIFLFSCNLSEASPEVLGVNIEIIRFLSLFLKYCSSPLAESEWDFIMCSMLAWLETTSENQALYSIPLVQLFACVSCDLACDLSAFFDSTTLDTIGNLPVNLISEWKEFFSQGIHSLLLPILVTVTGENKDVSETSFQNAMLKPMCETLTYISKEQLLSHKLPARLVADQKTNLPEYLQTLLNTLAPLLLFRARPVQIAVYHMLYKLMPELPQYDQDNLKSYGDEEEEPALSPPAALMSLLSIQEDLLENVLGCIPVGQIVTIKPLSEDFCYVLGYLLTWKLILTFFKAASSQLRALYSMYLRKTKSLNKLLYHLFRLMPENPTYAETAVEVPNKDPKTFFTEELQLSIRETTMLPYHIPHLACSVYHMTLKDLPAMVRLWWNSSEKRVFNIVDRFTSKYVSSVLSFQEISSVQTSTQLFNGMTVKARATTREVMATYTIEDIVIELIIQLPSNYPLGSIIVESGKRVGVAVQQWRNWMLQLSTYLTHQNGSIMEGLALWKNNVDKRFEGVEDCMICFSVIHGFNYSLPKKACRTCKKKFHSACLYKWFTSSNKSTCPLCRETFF
inactive: [1] 0.024 | [2] -0.079 | [3] -0.125 | [4] -0.09 | entinostat 0.056 | vorinostat 0.148 | citarinostat 0.048 | silmitasertib 0.035 | [5] 0.037 | [6] -0.045

LMNB1 (UniProt P20700)
inactive: [1] 0.094 | [2] -0.073 | [3] 0.078 | [4] -0.018 | entinostat 0.024 | vorinostat -0.029 | citarinostat 0.033 | silmitasertib 0.097 | [5] -0.105 | [6] -0.072

MAST4 (UniProt O15021)
inactive: [1] -0.217 | [2] -0.038 | [3] -0.298 | [4] -0.115 | entinostat 0.085 | vorinostat 0.045 | citarinostat 0.135 | silmitasertib -0.053 | [5] 0.051 | [6] -0.151

KLC2 (UniProt Q9H0B6)
UniProt Q9H0B6, sequence (Q9H0B6 whole entry, looked up): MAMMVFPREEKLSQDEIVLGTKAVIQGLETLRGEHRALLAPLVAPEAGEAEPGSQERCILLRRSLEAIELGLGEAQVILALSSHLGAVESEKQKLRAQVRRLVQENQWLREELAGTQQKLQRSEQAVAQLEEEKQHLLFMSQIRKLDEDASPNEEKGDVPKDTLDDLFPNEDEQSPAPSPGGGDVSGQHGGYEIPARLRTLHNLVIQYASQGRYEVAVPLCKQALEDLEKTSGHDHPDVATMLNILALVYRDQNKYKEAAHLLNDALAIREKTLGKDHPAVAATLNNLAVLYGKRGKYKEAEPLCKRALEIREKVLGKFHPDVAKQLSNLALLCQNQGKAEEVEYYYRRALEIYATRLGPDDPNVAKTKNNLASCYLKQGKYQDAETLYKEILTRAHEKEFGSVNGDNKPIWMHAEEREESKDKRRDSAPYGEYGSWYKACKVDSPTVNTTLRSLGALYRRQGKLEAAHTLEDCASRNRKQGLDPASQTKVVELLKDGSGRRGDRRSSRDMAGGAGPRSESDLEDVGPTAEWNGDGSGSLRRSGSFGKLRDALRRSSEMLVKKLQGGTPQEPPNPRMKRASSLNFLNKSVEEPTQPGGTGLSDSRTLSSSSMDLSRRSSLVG
inactive: [1] -0.149 | [2] -0.084 | [3] -0.134 | [4] -0.044 | entinostat 0.031 | vorinostat 0.044 | citarinostat 0.061 | silmitasertib 0.063 | [5] 0.007 | [6] -0.082

MED17 (UniProt Q9NVC6)
active: [2] -0.33
inactive: [1] 0.068 | [3] 0.049 | [4] -0.034 | entinostat -0.128 | vorinostat 0.045 | citarinostat 0.014 | silmitasertib 0.074 | [5] 0.112 | [6] 0.126

KCT2 (UniProt Q8NC54)
UniProt Q8NC54, sequence (Q8NC54 whole entry, looked up): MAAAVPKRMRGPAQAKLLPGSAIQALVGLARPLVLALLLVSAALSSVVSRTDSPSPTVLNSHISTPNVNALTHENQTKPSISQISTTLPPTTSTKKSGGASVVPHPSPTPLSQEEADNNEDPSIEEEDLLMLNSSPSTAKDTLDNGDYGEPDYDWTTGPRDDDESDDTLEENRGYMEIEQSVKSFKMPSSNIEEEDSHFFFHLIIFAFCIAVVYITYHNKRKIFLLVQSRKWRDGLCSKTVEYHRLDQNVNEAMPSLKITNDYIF
active: [3] -0.378
inactive: [1] 0.047 | [2] -0.029 | [4] 0.013 | entinostat -0.054 | vorinostat 0.022 | citarinostat 0.05 | silmitasertib 0.035 | [5] 0.047 | [6] -0.02

INTS7 (UniProt Q9NVH2)
inactive: [1] -0.076 | [2] 0.037 | [3] 0.001 | [4] -0.045 | entinostat -0.095 | vorinostat 0.049 | citarinostat -0.007 | silmitasertib 0.055 | [5] 0.092 | [6] 0.01

KIF1B isoform 4 (UniProt O60333)
inactive: [1] 0.043 | [2] -0.059 | [3] -0.16 | [4] -0.03 | entinostat 0.011 | vorinostat 0.063 | citarinostat 0.054 | silmitasertib 0.009 | [5] -0.037 | [6] -0.062

LONP2 (UniProt Q86WA8)
inactive: [1] 0.094 | [2] 0.024 | [3] -0.279 | [4] 0.041 | entinostat -0.05 | vorinostat -0.006 | citarinostat -0.069 | silmitasertib 0.105 | [5] -0.007 | [6] -0.219

MAGEC2 (UniProt Q9UBF1)
inactive: [1] 0.013 | [2] -0.037 | [3] -0.021 | [4] -0.004 | entinostat -0.009 | vorinostat 0.032 | citarinostat 0.029 | silmitasertib 0.057 | [5] 0.089 | [6] -0.09

MAD2L1 (UniProt Q13257)
inactive: [1] -0.013 | [2] -0.09 | [3] -0.193 | [4] -0.124 | entinostat 0.036 | vorinostat 0.021 | citarinostat 0.014 | silmitasertib 0.072 | [5] -0.032 | [6] 0.006

LNPEP (UniProt Q9UIQ6)
inactive: [1] 0.037 | [2] 0.011 | [3] -0.037 | [4] 0.019 | entinostat -0.028 | vorinostat -0.007 | citarinostat 0.056 | silmitasertib 0.002 | [5] 0.004 | [6] -0.022

KHDC4 (UniProt Q7Z7F0)
inactive: [1] -0.017 | [2] -0.003 | [3] -0.078 | [4] -0.034 | entinostat 0.009 | vorinostat 0.028 | citarinostat 0.08 | silmitasertib 0.01 | [5] -0.155 | [6] -0.052

MARCKSL1 (UniProt P49006)
inactive: [1] -0.02 | [2] 0.028 | [3] -0.01 | [4] 0.002 | entinostat 0.075 | vorinostat -0.062 | citarinostat 0.162 | silmitasertib -0.115 | [5] -0.035 | [6] 0.089

MAPK14 isoform 2 (UniProt Q16539)
UniProt Q16539, sequence (Q16539 whole entry, looked up): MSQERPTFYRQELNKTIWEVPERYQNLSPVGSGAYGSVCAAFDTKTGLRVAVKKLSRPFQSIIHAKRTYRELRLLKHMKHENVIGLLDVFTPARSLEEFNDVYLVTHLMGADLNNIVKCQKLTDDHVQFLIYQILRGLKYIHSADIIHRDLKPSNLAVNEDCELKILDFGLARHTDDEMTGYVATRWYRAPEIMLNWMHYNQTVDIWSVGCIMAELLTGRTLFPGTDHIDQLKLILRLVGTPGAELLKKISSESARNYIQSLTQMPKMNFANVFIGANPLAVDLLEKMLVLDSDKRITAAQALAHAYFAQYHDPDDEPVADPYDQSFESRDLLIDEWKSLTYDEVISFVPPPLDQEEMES
inactive: [1] -0.052 | [2] 0.028 | [3] -0.192 | [4] -0.168 | entinostat 0.016 | vorinostat -0.055 | citarinostat 0.085 | silmitasertib 0.477 | [5] -0.004 | [6] 0.024

KIF3B (UniProt O15066)
inactive: [1] -0.016 | [2] -0.029 | [3] -0.091 | [4] -0.128 | entinostat -0.016 | vorinostat -0.179 | citarinostat 0.053 | silmitasertib -0.086 | [5] -0.112 | [6] 0.215

IMMT isoform 2 (UniProt Q16891)
inactive: [1] 0 | [2] -0.045 | [3] -0.044 | [4] -0.066 | entinostat 0.039 | vorinostat 0.159 | citarinostat 0.042 | silmitasertib -0.066 | [5] 0.064 | [6] 0.008

KHDRBS1 (UniProt Q07666)
UniProt Q07666, sequence (Q07666 whole entry, looked up): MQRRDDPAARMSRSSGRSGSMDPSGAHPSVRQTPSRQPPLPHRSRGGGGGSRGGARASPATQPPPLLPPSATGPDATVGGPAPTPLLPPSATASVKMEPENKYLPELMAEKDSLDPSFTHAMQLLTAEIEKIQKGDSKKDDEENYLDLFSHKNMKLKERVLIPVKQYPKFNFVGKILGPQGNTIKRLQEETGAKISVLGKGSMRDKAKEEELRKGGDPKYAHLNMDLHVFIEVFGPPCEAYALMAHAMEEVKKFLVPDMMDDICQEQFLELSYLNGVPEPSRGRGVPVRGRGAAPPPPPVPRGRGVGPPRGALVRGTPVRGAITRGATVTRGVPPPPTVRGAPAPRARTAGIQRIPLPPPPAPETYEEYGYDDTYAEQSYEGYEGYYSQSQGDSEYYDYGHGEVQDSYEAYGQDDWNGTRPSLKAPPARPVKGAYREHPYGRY
inactive: [1] -0.013 | [2] -0.038 | [3] -0.009 | [4] -0.034 | entinostat -0.025 | vorinostat 0.037 | citarinostat 0.099 | silmitasertib 0.018 | [5] 0.039 | [6] -0.064
